# High-throughput results: PubChem, National Center for Advancing Translational Sciences (NCATS)
# Rows were chosen to be rich in hits. Some 1.6% of all compounds tested hit in one or more screens of this group.
# KCNH2 3.1 inh = KCNH2 3.1 (human) potassium channel inhibition; activity change, % (tested at about 1.8 µM); 340,000 compounds, 0.95% hits; AID 720553; U2OS KCNH2 3.1, thallium flux FluxOr; active compounds read low;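 active means maximum activity change below -70%; inconclusive means maximum activity change from -70% to -50%; inactive means maximum activity change above -50%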;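 further: thallium influx rate constant from kinetic fluorescence after stimulation buffer; on the % scale 0 is the no-effect control and ±100 the full control effect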
#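 Normalized rate constant (relative to positive and negative DMSO controls) derived from a 2 min kinetic fluorescence read after stimulation; U2OS cells expressing the 3.1 isoform via virus at 1.77 x 10^8 /mL.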
# gsp agonist = activates gsp, the McCune-Albright syndrome mutation; gsp mutant cells, cAMP HTRF, 30 min; Potency, µM (doses to about 76.9 µM), for inactives: top-dose activation (cAMP increase), most hits filed as activators; 340,000 compounds, 0.13% hits; active means well fitted activation curve with a large enough effect; inconclusive means small, poorly fitted or top-dose-only effect, or another doubt; inactive means no such curve, though single readings can be large or run the other way; cell line not stated here;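 further: phosphodiesterase inhibitor Ro 20-1724 added with compounds to block cAMP breakdown; potency means the concentration at half of the fitted maximal effect; nearly all actives have a fitted effect of over 60% in size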
#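 Cells in DMEM/10% FBS with G418 were pretreated with compounds in DMSO plus […] (300 uM stock) for 30 min at 37C. cAMP was measured by HTRF (cAMP-d2 plus anti-cAMP antibody-K) after 30 min at room temperature.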
# GRP78 ERSR act = inducers of ER stress response in human glioma cells; U87-MG GRP78 promoter luciferase reporter, 16 h; Potency, µM, inactives show top-dose activation, most hits filed as activators; 420,000 compounds, 0.02% hits; active means well fitted activation curve with a large enough effect; inconclusive means small, poorly fitted or top-dose-only effect; inactive means no such curve, though single readings can be large or run the other way; further: potency means the concentration at half of the fitted maximal effect; series mostly up to about 76 µM; % of control where 0% means no effect; nearly all actives have a fitted effect of over 35% in size
#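 Stably transfected U87-MG human glioma cells carrying a GRP78-based luminescent sensor were seeded at 1000 cells/well, pin-dosed with compounds and incubated 16 h. Luciferase reagent was then added, and end-point luminescence was read after 10 min at room temperature.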
# Akt phos inh = blocks phosphorylation of Akt; Neuro2A IGF-stimulated pAkt S473 HTRF, 20 min; active compounds read low; activity change, % for hits at 50 µM; 360,000 compounds, 0.32% hits; in the data active means activity change below about -80%; inconclusive means mostly about -51% to -80%; further: on the % scale 0 is the no-effect control and ±100 the full control effect
#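 Single-point screen (50 µM final compound) in Neuro2A cells stimulated 20 min with 6 nM IGF at 37 deg C. After lysis, Ser473-phosphorylated Akt read by HTRF (ex 330 nm, em 615/665 nm) as the 665/615 ratio.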
# KCNH2 WT inh = inhibitors of human wildtype KCNH2 potassium channel | Q12809 | U2OS, BacMam KCNH2, thallium flux FluxOr; active compounds read low | activity change, % at 1.84 µM | 340,000 compounds, 0.37% hits | AID 720551;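 active means maximum activity change below -70%; inconclusive means maximum activity change between -70% and -50%; inactive means maximum activity change above -50%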; further: on the % scale 0 is the no-effect control and ±100 the full control effect
# Target sequence (Q12809 whole entry, looked up): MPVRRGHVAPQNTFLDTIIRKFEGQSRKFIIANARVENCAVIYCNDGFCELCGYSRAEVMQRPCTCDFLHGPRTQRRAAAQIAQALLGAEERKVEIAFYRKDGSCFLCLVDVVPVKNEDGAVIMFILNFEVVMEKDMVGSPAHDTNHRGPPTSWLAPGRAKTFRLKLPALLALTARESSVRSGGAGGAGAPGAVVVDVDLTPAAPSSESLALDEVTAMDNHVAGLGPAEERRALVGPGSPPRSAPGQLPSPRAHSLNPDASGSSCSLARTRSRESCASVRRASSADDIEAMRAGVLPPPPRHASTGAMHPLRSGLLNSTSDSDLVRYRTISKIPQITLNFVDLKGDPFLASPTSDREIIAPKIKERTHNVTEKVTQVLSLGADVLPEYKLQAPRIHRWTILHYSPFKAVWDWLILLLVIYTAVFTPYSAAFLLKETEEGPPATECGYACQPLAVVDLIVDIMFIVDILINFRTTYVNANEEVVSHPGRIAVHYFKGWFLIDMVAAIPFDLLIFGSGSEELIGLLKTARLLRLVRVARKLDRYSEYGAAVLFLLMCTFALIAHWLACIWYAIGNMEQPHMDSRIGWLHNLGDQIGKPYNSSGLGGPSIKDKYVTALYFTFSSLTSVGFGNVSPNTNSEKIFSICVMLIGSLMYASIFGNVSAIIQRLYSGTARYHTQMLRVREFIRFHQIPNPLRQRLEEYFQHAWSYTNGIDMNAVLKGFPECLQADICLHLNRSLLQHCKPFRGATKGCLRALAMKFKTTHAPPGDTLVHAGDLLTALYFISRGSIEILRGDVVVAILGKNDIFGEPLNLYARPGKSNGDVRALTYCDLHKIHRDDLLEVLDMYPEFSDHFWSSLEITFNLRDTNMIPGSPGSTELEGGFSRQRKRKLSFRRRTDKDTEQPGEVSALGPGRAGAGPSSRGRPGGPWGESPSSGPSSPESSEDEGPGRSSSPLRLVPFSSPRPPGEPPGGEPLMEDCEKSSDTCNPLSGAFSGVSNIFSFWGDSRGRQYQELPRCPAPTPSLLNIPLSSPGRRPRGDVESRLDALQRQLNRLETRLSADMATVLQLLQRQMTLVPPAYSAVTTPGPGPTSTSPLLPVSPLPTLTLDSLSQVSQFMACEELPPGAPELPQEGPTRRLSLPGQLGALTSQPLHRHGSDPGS
#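 U2OS cells were transduced with wild-type KCNH2 virus (2.03 x 10^8 / mL) for 4 h at room temperature, then cultured overnight at 37 C. Thallium flux was read with FluxOr dye. Rate constants were normalized to DMSO controls.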
# gsp antagonist = antagonists of gsp mutant (McCune-Albright syndrome). gsp-mutant cells, cAMP HTRF, 30 min. Potency, µM (doses to about 76.9 µM), without a hit: at the top dose activity change, negative = inhibition, hits mostly inhibitors. 340,000 compounds, 0.4% hits. AID 624288; calls by dose curve; cell line not stated here;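 further: intracellular cAMP measured with PDE inhibitor Ro 20-1724 present during compound exposure; potency means the concentration at half of the fitted maximal effect; on the % scale 0 is the no-effect control and ±100 the full control effect; nearly all actives have a fitted effect of over 65% in size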
#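 G418-selected cells were plated in DMEM/10% FBS for 16-24 h at 37C, then treated with compounds plus the PDE inhibitor […] (300 uM solution added) for 30 min at 37C. Intracellular cAMP was measured by HTRF after 30 min lysis at room temperature.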
# Starred values were filed as active, the others as inactive; i = inactive; ? = inconclusive; nt = no result shown; [ ] = dose if it differs, or a comment.
SMILES,KCNH2 3.1 inh,gsp agonist,GRP78 ERSR act,Akt phos inh,KCNH2 WT inh,gsp antagonist
O=C(NCCN1CCOCC1)c1cc(-c2ccccc2)on1,5.9,-23.3%,?,i,-2.1,2.6%
COc1ccc(S(=O)(=O)N2CCOCC2)cc1NC(=O)CSc1cccc[n+]1[O-],-10.7,15.8µM*,-0.7%,i,7.4,23.8%
CCNCCNC(=O)c1c(O)c2cccc3c2n(c1=O)CCC3,7.9,22.4%,-8.6%,i,-179.2*,-5.7%
Cc1ccc(C)c(NC(=O)CCN2CC(C)CC(C)C2)c1 (stereo not given),-73.4*,?,-1.8%,i,-1.6,9.7%
CN1CCCC(CNC(=O)c2cnn(-c3ncc4c(n3)-c3ccccc3CC4)c2C2CC2)C1 (stereo not given),nt,nt,-5.1%,nt,nt,nt
CCOC(=O)C1(CCOc2ccccc2)CCN(Cc2cc(OC)ccc2OC)CC1,-87.9*,28.7%,-2.0%,i,-80.1*,5.9%
O=[N+]([O-])c1ccc(OCCCCN2CCc3ccccc3C2)cc1,-71.3*,-24.0%,-2.7%,i,-16.0,8.5%
COc1ccccc1/C=C/C(=O)c1c2c(c(C)[nH]c1=O)CCCC2,7.5,24.7%,-6.9%,i,-3.6,50.1µM*
CCOc1ccc(CN2CCN(C/C=C/c3ccc(OC)cc3)CC2CCO)cc1 (stereo not given),-88.3*,2.7%[15.4 µM],-4.2%,i,-15.3,6.2%
CC(CCc1ccc(O)cc1)NCc1ccc(Br)cc1 (stereo not given),-88.0*,-6.8%[15.4 µM],-2.0%,i,4.0,5.9%
O=C(c1cccn2c(=O)c3cc(Cl)ccc3nc12)N1CCN(Cc2ccc3c(c2)OCO3)CC1,-82.8*,10.5%,-5.7%,i,7.9,-15.2%
COCC(=O)Nc1cc(C(=O)NC2CCc3ccccc32)c2c(c1)nc(-c1ccncc1)n2C (stereo not given),nt,nt,-2.0%,nt,nt,nt
O=C(CSc1nnc(C2CC2)n1-c1ccccc1)NCCc1ccccc1,5.5,19.4%,-6.3%,-101.6%*,10.1,-6.2%[15.4 µM]
C#CC(C)OC(=O)c1nnc2c3ccccc3n(COC)c2n1 (stereo not given),nt,nt,-5.7%,nt,nt,nt
Cc1ccccc1OCCn1cc(/C=C(\C#N)C(=O)NCc2ccco2)c2ccccc21,-77.2*,?,2.4%,i,-14.6,3.0%
O=C(NCC(O)c1ccc([N+](=O)[O-])cc1)C(c1ccccc1)c1ccccc1 (stereo not given),-11.0,-0.8%,-2.7%,i,3.0,1.3%
Cc1ccc(C(=O)NCCNc2nc3cc(C)c(C)cc3cc2C)cc1,nt,22.4µM*,-3.1%,i,9.9,3.3%
Cn1cc(CNCc2ccc(-n3cccn3)cc2)c(-c2ccccc2F)n1,-7.3,16.4%[15.4 µM],-3.7%,i,12.7,-3.5%
Cc1c(-c2ccccc2)nc2ccccc2c1C(=O)Oc1ccc([N+](=O)[O-])cc1,-76.6*,-32.2%,-2.0%,i,-86.7*,13.4%
CC(=O)Nc1ccc(Nc2nc(Nc3ccc(Cl)cc3)nc(N3CCOCC3)n2)cc1,nt,nt,-2.8%,nt,nt,nt
COc1ccc(OCC(O)CN2CCN(c3ccc(Cl)cc3)CC2)cc1 (stereo not given),-83.9*,23.0%,-3.7%,i,25.5,11.2%
CN1C(=O)/C(=C/c2ccccc2F)Sc2ccc(C(=O)NCC3CCCO3)cc21 (stereo not given),-7.7,?,-3.1%,i,1.5,31.6µM*
O=C(Cc1ccc2c(c1)OCO2)N1CCOc2ccc(CN3CCOCC3)cc2C1,nt,nt,-2.2%,nt,nt,nt
CN(C)c1ccc(N=Nc2ccccc2C(=O)OCC(=O)N2CCCCCC2)cc1,1.6,7.0%,-1.5%,i,9.8,-18.1%
COc1ccc(C(=O)NCC2Cc3cc(C)cc(-c4nc5ccccc5s4)c3O2)c(OC)c1OC (stereo not given),nt,nt,-4.5%,nt,nt,nt
SMILES,KCNH2 3.1 inh,gsp agonist,GRP78 ERSR act,Akt phos inh,KCNH2 WT inh,gsp antagonist
Cc1sc2ncnc(N3CCC(C(=O)NCC(=O)Nc4ccc(F)c(F)c4)CC3)c2c1C,-8.7,-7.5%,-5.3%,i,3.9,39.8µM*
CCCNc1nc(Nc2ccc([N+](=O)[O-])cc2)nc(N2CCOCC2)n1,nt,nt,-3.7%,nt,nt,nt
O=C(NC1CC1)c1nc(Cn2cc([N+](=O)[O-])cn2)no1,2.5,-1.5%,-5.3%,i,-73.2*,8.7%
O=C(c1cccs1)N1CCN(c2nc3ccccc3s2)CC1,14.6,-25.4%,3.9%,i,2.0,-0.6%
CCN(CC)C(=O)CSc1nc2ccc(NC(=O)CSc3nnc(COc4ccccc4C)n3C)cc2s1,1.2,-13.2%,-11.2%,i,1.7,-26.8%
CCC(C)(C)C(=O)Nc1cc([N+](=O)[O-])ccc1F,-175.5*,-31.5%,-3.3%,i,-249.7*,2.2%
O=C(Nc1c(C(=O)N2CCOCC2)oc2ccccc12)c1cccc([N+](=O)[O-])c1,3.3,?,-3.8%,i,6.0,-9.3%
N#CC1=C(N)OC2=C(CC/C2=C\c2ccccc2)C1c1ccccc1 (stereo not given),-46.2,-43.4%,2.0%,i,-72.7*,-1.7%
CCOC(=O)c1cccnc1,nt,nt,-2.8%,nt,nt,nt
CC(C)CCn1c(-c2nonc2N)nc2ccccc21,-1.8,-21.5%,-9.9%,i,8.5,28.2µM*
CN1CCN(c2ccc(Cl)cc2NC(=O)/C=C/c2cccc(F)c2)CC1,-70.3*,?,-5.5%,i,?,-1.7%
CCC1CN(CCNC(=O)c2ccnc(Cl)c2)Cc2cc(OC)ccc2O1 (stereo not given),nt,nt,-3.6%,nt,nt,nt
COc1cccc(-c2nnc(SC(C(=O)c3c[nH]c4ccccc34)c3ccccc3)n2C)c1 (stereo not given),-7.4,-4.0%[15.4 µM],-4.0%,i,-7.6,?
Cc1cccc(NC(=O)/C(=C/c2cccc([N+](=O)[O-])c2)NC(=O)c2cccs2)c1,-10.0,-33.2%,-4.9%,i,30.9,8.7%
Cc1ccc(C(=O)N(Cc2cc3ccc(F)cc3nc2N2CCC(O)CC2)CC2CCCO2)cc1 (stereo not given),nt,nt,-4.8%,nt,nt,nt
c1ccc2sc(-c3cc4c(c(OC5CCOC5)c3)OCCN(Cc3cccn3-c3nccs3)C4)nc2c1 (stereo not given),nt,nt,-3.0%,nt,nt,nt
O=[N+]([O-])c1ccc(N2CCN(c3ccc([N+](=O)[O-])cc3CO)CC2)c(CO)c1,-88.7*,0.3%,-6.0%,i,?,?
COc1ccccc1-c1ccnc(-n2ncc(C(=O)NCc3ccncc3)c2C)n1,nt,nt,-3.0%,nt,nt,nt
CCOC(=O)N1CCN(C(=O)NC2CCCCC2)CC1,-71.0*,21.4%,-6.1%,i,1.6,19.7%
